Results filed as inconclusive are left out. Calls of active or inactive are those of the source. Unless noted, calls follow the shape of the dose curve; as a rule, active = well fitted curve in the direction sought with a large enough effect in the repeat runs; inconclusive = weak or mixed curves; inactive = no such curve, though single readings can be large; an effect the other way counts as inactive or inconclusive.
Key:
[1] = qHTS assay to identify small molecule antagonists of the sonic hedgehog signaling (Shh) pathway (AID 1259369; calls by dose curve; also: nearly all actives have a fitted effect of over 45% in size)
How it was run: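 Luminescence readout: firefly Luc under Gli1 response element in 3T3Gli1-Luc cells (NIH/3T3 clone). Antagonist mode, stimulation by conditioned medium; compound exposure 24hr at 37 C, 5% CO2.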

[2] = molecular target: Estrogen receptor beta (Homo sapiens) (UniProt Q92731); test: qHTS assay to identify small molecule agonists of the estrogen receptor beta (ER-beta) signaling pathway (AID 1259377; active = well fitted activation curve with a large enough effect in the signal ratio in the repeat runs, not every such curve was filed as active; the % refers to the signal ratio)
Estrogen receptor beta (Homo sapiens), sequence (Q92731 whole entry, looked up): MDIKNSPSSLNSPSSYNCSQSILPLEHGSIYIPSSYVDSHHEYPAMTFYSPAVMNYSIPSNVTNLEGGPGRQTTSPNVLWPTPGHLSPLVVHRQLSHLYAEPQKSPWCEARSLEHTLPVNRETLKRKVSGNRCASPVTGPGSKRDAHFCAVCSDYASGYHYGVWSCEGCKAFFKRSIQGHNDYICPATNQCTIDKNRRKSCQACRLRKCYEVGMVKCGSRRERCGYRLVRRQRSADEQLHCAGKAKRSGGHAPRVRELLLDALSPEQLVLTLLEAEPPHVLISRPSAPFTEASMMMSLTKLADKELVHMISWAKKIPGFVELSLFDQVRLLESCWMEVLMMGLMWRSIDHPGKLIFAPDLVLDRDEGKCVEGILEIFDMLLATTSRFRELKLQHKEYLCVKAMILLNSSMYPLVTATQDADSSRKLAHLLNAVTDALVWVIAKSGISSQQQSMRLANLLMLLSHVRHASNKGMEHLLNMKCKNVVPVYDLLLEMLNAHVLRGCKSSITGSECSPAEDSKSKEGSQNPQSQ
How it was run: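 Beta-lactamase reporter readout: fluorescence of LiveBLAzer B/G FRET substrate after 2 h at room temperature, following 16 h compound treatment of ER-beta-UAS-bla HEK293T cells at 37C in 2% charcoal-stripped FBS medium.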

[3] = molecular target: Estrogen receptor beta (Homo sapiens) (UniProt Q92731); test: qHTS assay to identify small molecule antagonists of the estrogen receptor beta (ER-beta) signaling pathway (AID 1259378; active = well fitted inhibition curve with a large enough effect in the signal ratio in the repeat runs, not every such curve was filed as active; the % refers to the signal ratio)
How it was run: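 ER-beta-UAS-bla HEK293T cells in 2% charcoal-stripped FBS medium treated with compound plus 1nM final 17-beta-estradiol for 16 hr at 37C. Beta-lactamase reporter read by FRET substrate fluorescence after 2 hours at room temperature.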

[4] = qHTS assay to identify small molecule agonists of the androgen receptor (AR) signaling pathway in the presence of an antagonist - cell viability counter screen (AID 1259379);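 also: MDA-kb2 human breast cancer cells carrying an MMTV luciferase reporter; series mostly up to about 92 µM; nearly all actives have a fitted effect of over 25% in size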
How it was run: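 Viability counter screen: CellTiter-Fluor fluorescence, measured in the same wells as the luciferase read-out. MDA-kb2 cells, 3,000/well, with nilutamide at 3.0uM final and compounds at 15 concentrations, 16 hr at 37C, 0% CO2.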

[5] = qHTS assay to identify small molecule agonists of the estrogen receptor beta (ER-beta) signaling pathway - cell viability counter screen (AID 1259380); also: nearly all actives have a fitted effect of over 30% in size
How it was run: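 Luminescence read-out (CellTiter-Glo, 30 min, room temp) taken in the same wells as the beta-lactamase reporter assay; ER-beta-UAS-bla HEK293T cells exposed to DMSO-dissolved compounds for 16 hr at 37C in 2% charcoal-stripped FBS medium.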

[6] = qHTS assay to identify small molecule antagonists of the estrogen receptor beta (ER-beta) signaling pathway - cell viability counter screen (AID 1259382); also: series mostly up to about 92 µM; nearly all actives have a fitted effect of over 55% in size
How it was run: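 Luminescent ATP read-out (CellTiter-Glo, 30 min, RT) taken in the same wells as the bla reporter assay. HEK293T ER-beta-UAS-bla cells in 2% charcoal-stripped FBS were exposed to compounds with 1nM E2 for 16 hr at 37C.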

[7] = qHTS assay to identify small molecule agonists or antagonists of the thyroid stimulating hormone receptor (TSHR) signaling pathway - wild type cell line counter screen (AID 1259384; calls by dose curve)
How it was run: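 Wild-type Hek293 cells, 800/well, 18 h at 37C, then compound with Ro20-1724 for 30 min RT. cAMP by HTRF (cAMP-d2/anti-cAMP cryptate), 1 h RT, fluorescence read. 15 concentrations, triplicates.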

[8] = molecular target: Thyrotropin receptor (Homo sapiens) (UniProt P16473); test: qHTS assay to identify small molecule antagonists of the thyroid stimulating hormone receptor (TSHR) signaling pathway (AID 1259385; calls by dose curve; also: nearly all actives have a fitted effect of over 20% in size)
Thyrotropin receptor (Homo sapiens), sequence (P16473 whole entry, looked up): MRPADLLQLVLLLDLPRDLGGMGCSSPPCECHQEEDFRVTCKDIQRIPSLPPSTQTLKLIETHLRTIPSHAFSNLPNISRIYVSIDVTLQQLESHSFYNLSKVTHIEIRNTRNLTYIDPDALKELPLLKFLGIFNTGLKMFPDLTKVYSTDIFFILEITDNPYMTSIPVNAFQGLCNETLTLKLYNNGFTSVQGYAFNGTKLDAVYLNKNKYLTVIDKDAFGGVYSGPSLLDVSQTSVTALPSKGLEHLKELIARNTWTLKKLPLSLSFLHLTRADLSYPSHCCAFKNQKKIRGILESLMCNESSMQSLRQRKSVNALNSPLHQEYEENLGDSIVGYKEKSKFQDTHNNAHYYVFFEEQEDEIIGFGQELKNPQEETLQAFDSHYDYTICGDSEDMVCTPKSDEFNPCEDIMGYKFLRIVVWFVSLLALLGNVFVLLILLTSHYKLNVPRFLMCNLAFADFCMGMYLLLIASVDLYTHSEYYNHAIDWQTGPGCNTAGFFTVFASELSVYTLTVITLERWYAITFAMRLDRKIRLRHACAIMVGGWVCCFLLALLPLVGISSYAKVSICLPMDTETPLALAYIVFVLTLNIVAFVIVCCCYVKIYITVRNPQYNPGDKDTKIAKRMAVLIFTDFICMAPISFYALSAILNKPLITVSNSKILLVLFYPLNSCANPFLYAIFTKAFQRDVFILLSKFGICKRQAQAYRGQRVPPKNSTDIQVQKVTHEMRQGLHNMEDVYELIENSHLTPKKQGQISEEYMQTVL
How it was run: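 TSHR-HEK293 cells (800/well) plated 18 h, then compounds with Ro20-1724 and TSH at 1.5 ng/mL final, 30 min at room temperature. cAMP quantified by HTRF (cAMP-d2/anti-cAMP-cryptate, 1 h); 15 concentrations in triplicate.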

[9] = qHTS assay to identify small molecule agonists of the estrogen receptor alpha (ER-alpha) signaling pathway in the presence of an antagonist - cell viability counter screen (AID 1259386);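 also: series mostly up to about 92 µM; cells exposed to compounds for 22 h at 37 °C before the viability read; nearly all actives have a fitted effect of over 30% in size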
How it was run: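 Read-out: CellTiter-Fluor fluorescence after 1hr reagent incubation, measured in the same wells as the luciferase readout. VM7Luc4E2 cells were exposed to 15 compound concentrations with 10.0nM ICI-182,780 for 22hr at 37C.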

[10] = molecular target: Progesterone receptor (Homo sapiens) (UniProt P06401); test: qHTS assay to identify small molecule agonists of the progesterone receptor (PR) signaling pathway (AID 1346784; calls by dose curve; also: nearly all actives have a fitted effect of over 30% in size)
Progesterone receptor (Homo sapiens), sequence (P06401 whole entry, looked up): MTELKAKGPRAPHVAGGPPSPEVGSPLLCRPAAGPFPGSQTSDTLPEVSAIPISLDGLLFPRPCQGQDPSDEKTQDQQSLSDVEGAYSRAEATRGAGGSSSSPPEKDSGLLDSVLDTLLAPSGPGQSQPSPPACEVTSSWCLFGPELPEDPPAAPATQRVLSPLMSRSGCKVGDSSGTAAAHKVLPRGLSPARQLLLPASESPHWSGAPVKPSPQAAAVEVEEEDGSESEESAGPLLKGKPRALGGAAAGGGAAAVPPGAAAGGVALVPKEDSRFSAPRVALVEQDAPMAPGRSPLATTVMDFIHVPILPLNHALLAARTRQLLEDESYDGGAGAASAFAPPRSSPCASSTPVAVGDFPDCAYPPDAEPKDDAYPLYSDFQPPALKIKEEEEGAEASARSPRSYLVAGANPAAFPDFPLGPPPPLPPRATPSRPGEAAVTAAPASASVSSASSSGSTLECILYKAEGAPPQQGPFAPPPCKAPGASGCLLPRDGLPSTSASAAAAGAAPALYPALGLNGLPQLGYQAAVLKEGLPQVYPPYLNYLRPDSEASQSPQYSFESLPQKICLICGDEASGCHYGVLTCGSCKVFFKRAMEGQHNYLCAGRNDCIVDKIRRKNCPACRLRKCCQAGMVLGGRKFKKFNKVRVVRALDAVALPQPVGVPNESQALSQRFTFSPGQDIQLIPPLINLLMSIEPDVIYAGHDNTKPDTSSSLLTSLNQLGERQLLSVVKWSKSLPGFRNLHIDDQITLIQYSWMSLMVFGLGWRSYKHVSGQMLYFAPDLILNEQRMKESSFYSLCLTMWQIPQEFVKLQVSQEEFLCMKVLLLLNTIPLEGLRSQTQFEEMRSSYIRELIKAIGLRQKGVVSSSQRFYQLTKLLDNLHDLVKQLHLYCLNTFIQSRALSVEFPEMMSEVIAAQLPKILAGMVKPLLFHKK
How it was run: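 HEK 293T PR-UAS-bla reporter cells, 2% charcoal-stripped FBS; 6 hr settle at 37C/5% CO2, compound (DMSO) 16 hr, LiveBLAzer B/G FRET substrate 2 hr RT, fluorescence intensity read.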

[11] = qHTS assay to identify small molecule agonists of the progesterone receptor (PR) signaling pathway - cell viability counter screen (AID 1346799; calls by dose curve; also: nearly all actives have a fitted effect of over 45% in size)
How it was run: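 HEK293T PR-UAS-bla, 3,000 cells/well, 2% charcoal-stripped FBS; 6 h settle, compound 16 h at 37C/5% CO2; LiveBLAzer 2 h RT, then CellTiter-Glo 30 min RT, luminescence read.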

[12] = qHTS assay to identify small molecule agonists of the TGF-beta/Smad signaling pathway - cell viability counter screen (AID 1346829); also: top concentration of the series differs between compounds; nearly all actives have a fitted effect of over 45% in size
How it was run: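 Compound-treated SBE-bla HEK 293T cells (5 hr, 37 C) were assessed for viability with CellTiter-Glo in parallel with the reporter read.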

[13] = qHTS assay to identify small molecule agonists of the TGF-beta/Smad signaling pathway (AID 1346859; active = well fitted activation curve with a large enough effect in the signal ratio in the repeat runs, not every such curve was filed as active; the % refers to the signal ratio; also: series mostly up to about 77 µM)
How it was run: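 Read-out: fluorescence at 460 and 530 nm (405 nm excitation) after a 2 hr room-temperature incubation with beta-lactamase FRET substrate. SBE-bla HEK 293T cells had been treated with test compounds for 5 hr at 37 C.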

[14] = molecular target: Thyrotropin-releasing hormone receptor (Homo sapiens) (UniProt P34981); test: qHTS assay to identify small molecule antagonists of the thyrotropin-releasing hormone receptor (TRHR) signaling pathway (AID 1346877; active = well fitted inhibition curve with a large enough effect in the repeat runs, not every such curve was filed as active; also: series mostly up to about 51 µM)
Thyrotropin-releasing hormone receptor (Homo sapiens), sequence (P34981 whole entry, looked up): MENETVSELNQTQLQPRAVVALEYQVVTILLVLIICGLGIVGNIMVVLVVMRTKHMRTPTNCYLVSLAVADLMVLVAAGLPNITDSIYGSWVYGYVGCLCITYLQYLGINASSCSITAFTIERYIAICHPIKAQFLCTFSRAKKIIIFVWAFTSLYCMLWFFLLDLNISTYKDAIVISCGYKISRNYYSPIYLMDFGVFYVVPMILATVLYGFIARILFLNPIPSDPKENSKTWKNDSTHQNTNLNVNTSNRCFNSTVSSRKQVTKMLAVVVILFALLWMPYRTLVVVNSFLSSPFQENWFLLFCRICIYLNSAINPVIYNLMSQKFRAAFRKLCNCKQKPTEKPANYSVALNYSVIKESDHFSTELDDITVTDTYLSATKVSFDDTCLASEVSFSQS
How it was run: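 HEK293/TRHR cells, 18 h, 37 °C; Ca2+ dye 2 h; cpd 5 min RT; TRH 1 nM final; fluorescence read 3 min, 1 s intervals; 15 concs, triplicate.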

[15] = molecular target: Thyrotropin-releasing hormone receptor (Homo sapiens) (UniProt P34981); test: qHTS assay to identify small molecule agonists of the thyrotropin-releasing hormone receptor (TRHR) signaling pathway (AID 1346891; calls by dose curve;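 also: HEK293 cells expressing TRHR with calcium dye readout; series mostly up to about 58 µM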)
How it was run: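 HEK293/TRHR cells, 1500 per well, 18 h 37 °C; Ca dye 2 h 37 °C; pin-tool compound addition (agonist mode); kinetic fluorescence 3 min, 1 s reads; 15 concentrations, triplicate.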

[16] = molecular target: Progesterone receptor (Homo sapiens) (UniProt P06401); test: qHTS assay to identify small molecule antagonists of the progesterone receptor (PR) signaling pathway (AID 1346795; active = well fitted inhibition curve with a large enough effect in the signal ratio in the repeat runs, not every such curve was filed as active; the % refers to the signal ratio)
How it was run: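 Beta-lactamase reporter, HEK293T PR-UAS-bla line; 2% charcoal-stripped FBS; 6 hr pre-incubation, 37C/5% CO2. Compound + R5020 1 nM final, 16 hr. LiveBLAzer B/G FRET substrate, 2 hr RT; fluorescence intensity read.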

[17] = qHTS assay to identify small molecule antagonists of the progesterone receptor (PR) signaling pathway - cell viability counter screen (AID 1346798); also: series mostly up to about 92 µM; nearly all actives have a fitted effect of over 50% in size
How it was run: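 Luminescence readout (CellTiter-Glo, 30 min, RT) of viability in PR-UAS-bla HEK293T cells exposed to compound and R5020 agonist for 16 hr at 37C, 5% CO2; run in the same wells as the beta-lactamase reporter read.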

[18] = qHTS assay to identify small molecule antagonists of the TGF-beta/Smad signaling pathway - cell viability counter screen (AID 1346824); also: nearly all actives have a fitted effect of over 50% in size
How it was run: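 SBE-bla HEK 293T cells, incubated overnight, then compound plus 0.25 ng/mL TGF-beta1 (stock added) for 5 hr at 37 C. Viability was read in the same wells by CellTiter-Glo luminescence after 30 min at room temperature.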

[19] = molecular target: Estrogen receptor (Homo sapiens) (UniProt P03372); test: qHTS assay to identify small molecule agonists of the estrogen receptor alpha (ER-alpha) signaling pathway in the presence of an antagonist (AID 1259383; calls by dose curve; also: top concentration of the series differs between compounds; nearly all actives have a fitted effect of over 15% in size)
Estrogen receptor (Homo sapiens), sequence (P03372 whole entry, looked up): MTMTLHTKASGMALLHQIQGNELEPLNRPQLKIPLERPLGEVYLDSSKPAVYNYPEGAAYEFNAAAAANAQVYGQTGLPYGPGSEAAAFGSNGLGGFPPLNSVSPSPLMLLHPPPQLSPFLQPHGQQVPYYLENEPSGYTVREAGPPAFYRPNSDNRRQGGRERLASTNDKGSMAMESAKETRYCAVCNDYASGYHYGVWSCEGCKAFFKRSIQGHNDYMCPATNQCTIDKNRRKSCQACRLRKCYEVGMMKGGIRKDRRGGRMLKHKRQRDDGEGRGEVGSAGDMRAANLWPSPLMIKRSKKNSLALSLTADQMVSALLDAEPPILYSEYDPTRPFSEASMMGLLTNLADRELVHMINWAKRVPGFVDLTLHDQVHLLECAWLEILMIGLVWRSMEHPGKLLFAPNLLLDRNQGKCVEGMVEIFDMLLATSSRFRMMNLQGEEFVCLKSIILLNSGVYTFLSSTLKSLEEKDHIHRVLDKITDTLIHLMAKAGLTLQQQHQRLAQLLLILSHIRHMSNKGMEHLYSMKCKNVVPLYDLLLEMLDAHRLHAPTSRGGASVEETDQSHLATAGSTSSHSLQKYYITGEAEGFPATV
How it was run: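 Luciferase luminescence (ONE-Glo, 30min at room temperature) measured in VM7Luc4E2 cells after 22hr compound exposure at 15 concentrations, with 10.0nM ICI-182,780 final present; cells express endogenous ER-alpha and carry four EREs upstream of luciferase.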

Measured: Potency

CCCCCCCCCCCCSC
not listed: [16] | [17] | [18] | [19]
inactive: all other assays above

OCCc1ccccn1
not listed: [7] | [8] | [18] | [19]
inactive: all other assays above

CC1=C(C/C=C(\C)CCC[C@H](C)CCC[C@H](C)CCCC(C)C)C(=O)c2ccccc2C1=O
not listed: [5] | [14] | [15] | [19]
inactive: all other assays above

Nc1ccncc1N
not listed: [5] | [14] | [16] | [19]
inactive: all other assays above

Cc1ccc(-c2ncc(Cl)cc2-c2ccc(S(C)(=O)=O)cc2)cn1
not listed: [5] | [10] | [11] | [13] | [14] | [15] | [17]
inactive: all other assays above

CCOC(=O)CCC(=O)OCC
not listed: [10] | [16] | [19]
inactive: all other assays above

CC(C)(CCC(=O)O)C(=O)O
not listed: [7] | [8] | [10] | [13] | [19]
inactive: all other assays above

c1ccc2sc(SN3CCOCC3)nc2c1
not listed: [10] | [13] | [14] | [17] | [19]
inactive: all other assays above

Cc1ncc([C@@H](CCCCCCc2ccc3c(n2)NCCC3)CC(=O)O)cn1
not listed: [7] | [8] | [9] | [10] | [11] | [16] | [19]
inactive: all other assays above

Source: PubChem BioAssay (Tox21)
